Drawing on PubChem BioAssay (EPA / NIEHS), this text covers outcome and AC50 for eight compounds.

Records with an inconclusive call do not appear. Calls of active or inactive are those of the source. The calls were made as follows: active = hit-call score of the fitted dose curve at least 0.9, where 1 is the maximum; inconclusive = response in the unintended direction; inactive = score below 0.9.

One may read the AC50 as the midpoint of the concentration-response curve, whichever way the signal moves.

Sequence of bovine Gamma-Aminobutyric Acid Type A Receptor BDZ, alpha 1 site (GABARa1), GABRA1 (gene 780973) (P08219 whole entry, looked up): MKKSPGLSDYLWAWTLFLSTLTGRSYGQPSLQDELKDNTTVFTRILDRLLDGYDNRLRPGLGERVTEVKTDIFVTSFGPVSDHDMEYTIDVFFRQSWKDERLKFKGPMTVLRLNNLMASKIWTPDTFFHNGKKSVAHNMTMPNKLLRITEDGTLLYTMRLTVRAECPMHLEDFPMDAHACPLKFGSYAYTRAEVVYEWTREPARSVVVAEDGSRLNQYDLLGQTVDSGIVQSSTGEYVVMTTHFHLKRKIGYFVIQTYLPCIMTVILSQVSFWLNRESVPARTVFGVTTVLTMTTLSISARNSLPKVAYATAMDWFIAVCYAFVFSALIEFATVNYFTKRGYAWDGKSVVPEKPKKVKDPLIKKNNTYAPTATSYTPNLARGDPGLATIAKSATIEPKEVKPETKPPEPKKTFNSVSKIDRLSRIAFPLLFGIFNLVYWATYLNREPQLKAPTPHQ

For one assay, the target named is Voltage-dependent N-type calcium channel subunit alpha-1B (Rattus norvegicus) (UniProt Q02294). In words: NVS_IC_rCaChN: NovaScreen (NVS) Ion Channel Assay for rat Calcium Channel, Type N (CaChN) (AID 2283317).
In the case of `CCCOc1ccc(S(=O)(=O)N2CCN(CC)CC2)cc1-c1nc2c(CC)n(Cc3ccccn3)nc2c(=O)[nH]1`, the outcome was inactive. The same measure, in the same setting: for `CNCc1ccc(NC(=O)c2c[nH]c3c2C(=O)CCC3)cc1` the value was “inactive”; for `CCCCCCCCCCCCCCCS(=O)(=O)Oc1ccccc1`, “inactive”; for `OCC(CO)(CO)CO`, “inactive”. Still for that read-out and setting: for `CC/C(=C\C(=N/O)C(N)=O)C(C)[N+](=O)[O-]` (centres undefined) the value was “inactive”.

The target in the next assay is bovine Gamma-Aminobutyric Acid Type A Receptor BDZ, alpha 1 site (GABARa1), GABRA1 (gene 780973) (UniProt P08219). In words: NVS_LGIC_bGABARa1: NovaScreen (NVS) Ligand-Gated Ion Channel Assay for bovine Gamma-Aminobutyric Acid Type A Receptor BDZ, alpha 1 site (GABARa1) (AID 2283321). The method, boiled down:
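Bovine cortex membrane preparation, benzodiazepine site on GABA-A alpha1; specific radioligand displacement read after 0.75 h by filtration and scintillation. Screen at 25 uM, then singleton titrations up to 50 uM; DMSO baseline.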
Turning to `NC(=Nc1ccccc1)Nc1ccccc1`, the concentration at half-maximal activity (AC50) was 21.8 µM (active).

As for `Cn1cnc([N+](=O)[O-])c1Sc1ncnc2nc[nH]c12`, the result was inactive. For `CNCc1ccc(NC(=O)c2c[nH]c3c2C(=O)CCC3)cc1`, the AC50 was 0.0626 µM (active). On the same count and under the same terms, for `Cc1cc(SC2=C(O)C[C@@](CCc3ccc(N)cc3)(C(C)C)OC2=O)c(C(C)(C)C)cc1CO` the value was 22.6 µM (active).
